Reference: PubChem BioAssay (NCATS)
Inconclusive results are not listed. Active and inactive are the calls of the source. Calls follow the shape of the dose curve; as a rule, active = well fitted curve in the direction sought with a large enough effect; inconclusive = small, poorly fitted or top-dose-only effect, or another doubt; inactive = no such curve, though single readings can be large; an effect the other way counts as inactive or inconclusive.

Key:
UISO = assay: qHTS assay to identify novel small-molecules to repurpose for Merkel cell carcinoma treatment (AID 1296009); settings: MCC and control cell lines, CellTiter-Glo viability, 72 h; series mostly up to 46 µM; also: nearly all actives have a fitted effect of over 60% in size
How it was run: (§1)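 Cell viability, measured as CellTiter-Glo luminescence, was normalized between DMSO and no-cell wells. The cells had been exposed to 8- or 11-point compound dilutions for 72 hr at 37 degree celsius.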

C33A = assay: Primary qHTS to identify gynecologic anti-cancer compounds using libraries of approved drugs and bioactive compounds (AID 1345084); settings: Gynecologic cancer cell panel viability, ATPlite luminescence, 48 h; series mostly up to 57.5 µM; also: nearly all actives have a fitted effect of over 55% in size
How it was run: (§2)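 Cell viability after 48 h drug treatment, ATPlite luminescence readout; five doses.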

CAOV3 = assay: as above; settings: Gynecologic cancer cell panel viability, ATPlite luminescence, 48 h; series mostly up to 57.5 µM
How it was run: as §2

CASKI = assay: as above; settings: Gynecologic cancer cell panel viability, ATPlite luminescence, 48 h; series mostly up to 57.5 µM
How it was run: as §2

Es-2 = assay: as above; settings: Gynecologic cancer cell panel viability, ATPlite luminescence, 48 h; series mostly up to 57.5 µM
How it was run: as §2

HeLa = assay: as above; settings: Gynecologic cancer cell panel viability, ATPlite luminescence, 48 h; series mostly up to 57.5 µM
How it was run: as §2

Hek293T = assay: as above; settings: Gynecologic cancer cell panel viability, ATPlite luminescence, 48 h, control line for the selectivity index; series mostly up to 57.5 µM
How it was run: as §2

JEG-3 = assay: as above; settings: Gynecologic cancer cell panel viability, ATPlite luminescence, 48 h; series mostly up to 57.5 µM
How it was run: as §2

WaGa = assay: qHTS assay to identify novel small-molecules to repurpose for Merkel cell carcinoma treatment (AID 1296009); settings: MCC and control cell lines, CellTiter-Glo viability, 72 h; series mostly up to 46 µM; also: nearly all actives have a fitted effect of over 60% in size
How it was run: as §1

Measured: Potency

CCN(CC)CCOCCOC(=O)C1(c2ccccc2)CCCC1
not listed: WaGa
inactive: all other assays above

CCCN(CCC)C(=O)C(CCC(=O)O)NC(=O)c1ccccc1 (configuration not stated)
inactive: all assays above

O=C1CC2(CCCC2)CC(=O)N1CCCCN1CCN(c2ncccn2)CC1
not listed: CAOV3
inactive: all other assays above

Brc1c(NC2=NCCN2)ccc2nccnc12
inactive: all assays above

CCCCNC(=O)NS(=O)(=O)c1ccc(C)cc1
not listed: CAOV3
inactive: all other assays above

NC(N)=N/N=C/c1c(Cl)cccc1Cl
not listed: WaGa
inactive: all other assays above

CCN1CCc2nc(N)oc2CC1
inactive: all assays above

COC(=O)[C@@H](N)Cc1ccc(O)c(O)c1
not listed: WaGa
inactive: all other assays above

CC(C)(C)NCC(O)c1cc(O)cc(O)c1 (configuration not stated)
inactive: all assays above

CCc1cccc(N(C)C(N)=Nc2cccc3ccccc23)c1
not listed: WaGa
inactive: all other assays above

CCN(CC)CCNC(=O)c1cc(S(C)(=O)=O)ccc1OC
not listed: Hek293T
inactive: all other assays above

C[C@]12CCC(=O)C=C1CC[C@@H]1[C@@H]2C(=O)C[C@@]2(C)[C@H]1CC[C@]2(O)C(=O)CO
inactive: all assays above

CCCCOCCOCCOCc1cc2c(cc1CCC)OCO2
inactive: all assays above

Cc1ccc(S(=O)(=O)NC(=O)NN2CCCCCC2)cc1
inactive: all assays above

C[N+](C)(C)CCOC(N)=O
not listed: CAOV3
inactive: all other assays above
